Screen size: about 190,000 compounds; about 1,300 (0.68%) were called active. No stated cut-off is given here; in the data, active means inhibition above about 50%; inactive means the rest. Many of the other results were omitted from the sample, so actives are more common in it than they were.

For the assay, the target named is Mannose-6-phosphate isomerase (Homo sapiens) (UniProt P34949). The assay is described as follows: MPI inhibition at elevated mannose 6-phosphate – biochemical, fluorescence intensity, high mannose 6-phosphate, primary screen (AID 1220). The conditions noted are these: recombinant PMI enzyme, coupled fluorescence intensity; at 20 µM; hits give high values.
Chain of Mannose-6-phosphate isomerase (Homo sapiens) (P34949 whole entry, looked up): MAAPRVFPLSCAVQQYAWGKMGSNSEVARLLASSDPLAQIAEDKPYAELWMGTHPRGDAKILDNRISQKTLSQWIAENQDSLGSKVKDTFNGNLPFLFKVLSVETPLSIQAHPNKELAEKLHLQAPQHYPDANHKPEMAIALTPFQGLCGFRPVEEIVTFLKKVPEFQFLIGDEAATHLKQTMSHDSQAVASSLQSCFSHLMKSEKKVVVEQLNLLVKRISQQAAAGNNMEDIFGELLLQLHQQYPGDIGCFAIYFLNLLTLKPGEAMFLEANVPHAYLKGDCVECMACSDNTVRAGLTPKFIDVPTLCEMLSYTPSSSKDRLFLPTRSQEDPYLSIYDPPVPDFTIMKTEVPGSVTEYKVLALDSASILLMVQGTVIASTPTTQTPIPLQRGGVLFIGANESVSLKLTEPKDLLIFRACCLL
A word on the inhibition: it is the drop in the measured response relative to a control, in per cent. As to `Cc1cc2n(n1)SC(Nc1cccc3ccccc13)N2` (stereo unspecified), the inhibition was 54.1% (active).

Regarding `Cc1ccc2cccc(OCC(=O)c3cc(C)n(Cc4ccco4)c3C)c2n1`, the inhibition is 20.9% (inactive).

With `CCn1c(COc2ccc3c(c2)OCO3)nnc1SCC(=O)O`, the inhibition was -46.4% (inactive).

As for `COc1cc(CNc2ccc(N3CCCC3)cc2)ccc1OCc1ccccc1F`, the inhibition was 55.7% (active).

`COc1cc2c(cc1/C=C/C(=O)O)OC(C)C2` (stereo unspecified): the inhibition is 13.7% (inactive).

Regarding `Nc1cc(Cl)ccc1N1CCCC1`, the inhibition was 36.3% (inactive).

For `COc1nccc(Nc2ccccc2)c1C#N`, the inhibition is -7.6% (inactive).

For the compound `COc1cc(C2NC(=O)NC(O)(C(F)(F)F)C2C(=O)c2ccc(Cl)cc2)ccc1O` (stereo unspecified), the inhibition is 2.5% (inactive).

On to `COc1ccc(C=C(c2nc3ccccc3s2)c2nc3ccccc3s2)cc1O`, for which the inhibition was 31.1% (inactive).

Regarding `Cc1cc(F)ccc1N1CCC(N2CCN(CCC(C)C)C(CCO)C2)CC1` (stereo unspecified), the inhibition was 4.2% (inactive).

In the case of `COc1ccc(-n2nc3c(N)n[nH]c3cc2=O)cc1`, the inhibition was -97.5% (inactive).

On to `Cc1cc(N/N=C/c2ccc(O)c(C)c2O)nc(-c2ccccc2O)n1`, for which the inhibition was 33.4% (inactive).

In the case of `Cc1ccc(C)c(N2CCN(C(=O)CNS(=O)(=O)c3cccs3)CC2)c1`, the inhibition was -4.9% (inactive).

Turning to `Cc1c(C(=O)OCC(=O)Nc2ccc3c(c2)OCO3)cccc1[N+](=O)[O-]`, the inhibition is 16.9% (inactive).

Regarding `CCCCC(=O)Nc1ccc(NC(=S)NC(=O)c2cccs2)cc1OC`, the inhibition was 14.4% (inactive).

On to `CC(C)N1CC=C2C(C#N)=C(N)C(C#N)(C#N)[C@H](c3ccoc3)[C@H]2C1`, for which the inhibition was 58.4% (active).

Turning to `Cc1c(/C=N\NC(=O)c2csc3ccccc23)cnn1C`, the inhibition is 2.4% (inactive).

As to `CN(C)c1ccc2c(c1)OC(N)=C(C#N)C2c1cccc(F)c1` (stereo unspecified), the inhibition was 25.2% (inactive).

For the compound `O=[N+]([O-])c1ccc(O)c(N=Cc2sc3ccccc3c2O)c1`, the inhibition was 25.4% (inactive).

For `O=c1cc(-c2ccccc2)c2ccccc2[nH]1`, the inhibition was 10% (inactive).

For the compound `O=C1C2C3C=CC(C3)C2C(=O)N1c1ccccc1OS(=O)(=O)c1ccccc1` (stereo unspecified), the inhibition is -5% (inactive).

Consider `CC1CC(N(C(=O)c2ccco2)c2ccccc2)c2ccccc2N1` (stereo unspecified), for which the inhibition was 17.9% (inactive).

With `c1ccc(CCNc2ncnc3ccccc23)cc1`, the inhibition was 6.3% (inactive).

As to `O=C(O)/C(=C\c1ccc(Br)cc1)c1ccc(S(=O)(=O)N2CCCCC2)s1`, the inhibition is 3.7% (inactive).

Turning to `Cn1cccc1/C=N/NC(=O)C12CC3CC(CC(C3)C1)C2`, the inhibition is 2.4% (inactive).

On to `Cc1c(NC(=O)c2cc3ccccc3o2)c(=O)n(-c2ccccc2)n1C`, for which the inhibition is -16.9% (inactive).

With `C=CCc1cccc(/C=N/NC(=O)CNc2ccccc2)c1O`, the inhibition is -4.5% (inactive).

With `[O-]/C(=C(\C(=S)Nc1cccc2ccccc12)[n+]1ccccc1)c1cccs1`, the inhibition was 65.7% (active).

With `Nc1cc(-c2cccc(Br)c2)nn1Cc1ccccc1`, the inhibition was 11.2% (inactive).

In the case of `O=[N+]([O-])/C=C/c1c(OCc2ccccc2)ccc2ccccc12`, the inhibition is 3.1% (inactive).

In the case of `Cc1ccccc1-c1nc(CN(Cc2c(C)nn(C)c2C)C2CC2)c(C)o1`, the inhibition was 5.6% (inactive).

Turning to `CCOC(=O)C1CCN(S(=O)(=O)c2ccc(C(=O)OC)cc2)CC1`, the inhibition is -3.3% (inactive).

Regarding `O=C(O)C1=C[C@H](c2ccccc2)C[C@H](OCc2ccc(CO)cc2)O1`, the inhibition was 2.2% (inactive).

As to `O=C1CC(N2CCN(c3ccccc3)CC2)C(=O)N1c1ccc2c(c1)OCO2` (stereo unspecified), the inhibition was -2% (inactive).

Take `NC(=O)CSc1cn(Cc2ccc(F)cc2)c2ccccc12`: the inhibition was 12.6% (inactive).

As to `O=c1c(Cc2ccc(Cl)cc2Cl)c(O)ccn1CCCN1CCOCC1`, the inhibition is -5.3% (inactive).

In the case of `Cc1cc(NC(=O)COC(=O)C2COc3ccccc3O2)no1` (stereo unspecified), the inhibition is -4.4% (inactive).

Consider `COc1ccc(N2C(=O)CC(Sc3nc4c(cc3C#N)CCC4)C2=O)cc1` (stereo unspecified), for which the inhibition is 57.1% (active).

For the compound `COc1ccc(C(c2sc3nc(C)nn3c2O)N2CCCCC2)cc1` (stereo unspecified), the inhibition is 4.3% (inactive).

Regarding `O=C(Nc1cccc(NC(=O)c2ccc3c(c2)OCO3)c1)c1ccccc1`, the inhibition was 6.5% (inactive).

For `COc1ccc(C2SCC(=O)N2c2c(C)n(C)n(-c3ccccc3)c2=O)cc1OC` (stereo unspecified), the inhibition is -1.7% (inactive).

As for `O=C(CNc1cccc2ccccc12)N/N=C/c1cccc(Oc2ccccc2)c1`, the inhibition was 51.8% (active).

In the case of `O=c1c2c3c(sc2nc2n1CCCCC2)C(O)CCC3` (stereo unspecified), the inhibition was 8.9% (inactive).

As for `O=C(/C=C/c1ccoc1)c1ccccc1O`, the inhibition is 17.9% (inactive).

Regarding `O=C(Nc1nn[nH]n1)c1cccc([N+](=O)[O-])c1`, the inhibition was 1.8% (inactive).

With `O=C(ONc1ccc(N=NC(=O)c2ccccc2O)cc1)c1ccccc1`, the inhibition is 22.9% (inactive).

As to `Nc1ccc2c(c1)-c1ccccc1S(=O)(=O)N2`, the inhibition is 52.3% (active).

Take `NC1=Nc2cccc3cccc1c23`: the inhibition is 60% (active).

`COc1cc(CN2CCN(Cc3ccc(C)cc3)CC2)c([N+](=O)[O-])cc1OC`: the inhibition was 61.5% (active).

For `Cc1nn2c(c1-c1ccc(Cl)cc1)N=C(c1ccco1)CC2c1ccccc1` (stereo unspecified), the inhibition was 0.1% (inactive).

`N#CC1=C2SCN(Cc3ccccc3)CN2C(=O)CC1c1cccs1` (stereo unspecified): the inhibition is 67.2% (active).

Take `O=C1S/C(=C\c2ccc(N3CCOCC3)o2)C(=O)N1Cc1c(F)cccc1Cl`: the inhibition was 56.3% (active).

Regarding `CCOC(=O)Cn1c(=O)oc2cc(S(=O)(=O)Nc3c(C)cc(C)cc3C)ccc21`, the inhibition was 5.9% (inactive).

On to `Cc1ccc2c(C)[nH]c(=O)cc2c1`, for which the inhibition was 8.1% (inactive).

As for `Cc1ccc2nc3c(cc2c1)c(NC(=O)c1cccnc1)nn3C`, the inhibition is 13.2% (inactive).

`Cc1ccc(OCc2n[nH]c(=S)n2N)cc1C`: the inhibition is 9.3% (inactive).

Regarding `COc1ccc(N=c2sc3ccccc3n2C)cc1`, the inhibition was 0.4% (inactive).

For the compound `CCOC(=O)c1c(C)oc2c1c(C(c1ccncc1)N1CCOCC1)c(O)c1ccccc12` (stereo unspecified), the inhibition is 10.8% (inactive).

Take `COc1ccc(C2C(C(=O)c3ccc(C)o3)=C(O)C(=O)N2c2cc(C)on2)cc1OC` (stereo unspecified): the inhibition is -22.3% (inactive).

Take `CC(C)c1ccc(C2CC(=O)N3CN(C)CSC3=C2C#N)cc1` (stereo unspecified): the inhibition was 28.9% (inactive).

For `Nc1ccccc1C(=O)N=Nc1[nH]c(N)c2ccccc12`, the inhibition is 9.9% (inactive).

As for `COc1ccc(CC(=O)NNC(=O)c2cccs2)cc1`, the inhibition was -0.3% (inactive).

Turning to `O=C(CNS(=O)(=O)c1ccccc1F)Nc1ccc(N2CCOCC2)cc1`, the inhibition was 1% (inactive).

`COc1cc(C(c2sc3nc(C)nn3c2O)N2CCc3ccccc3C2)cc(OC)c1OC` (stereo unspecified): the inhibition is 5.1% (inactive).

For the compound `O=C(Nc1ccc2c(c1)OCO2)Nc1ccc2c(c1)OCO2`, the inhibition was 15.8% (inactive).

As for `Cc1cccc(OCc2nnc(SCC(=O)Nc3ccc(C)c(C)c3)o2)c1`, the inhibition is 17.5% (inactive).

Turning to `Cc1cccc(N2CCN(C(=O)c3ccccn3)CC2C)c1` (stereo unspecified), the inhibition is 9.3% (inactive).

Regarding `CCN(CC)C(=O)c1cn(CC)c(=O)c2cc(OC)c(OC)cc12`, the inhibition was -0.2% (inactive).

For `CCN(Cc1ccccc1)C(=O)CSc1nc(C)cc(C)c1C#N`, the inhibition was 5.3% (inactive).

For `Oc1ccc(CN2CCC(Cc3ccccc3)CC2)c2cccnc12`, the inhibition is 46.2% (inactive).

Take `Cn1c(Cn2c(=O)sc3ccccc32)nnc1SCC(=O)NCC1CCCO1` (stereo unspecified): the inhibition was 2.5% (inactive).

Turning to `COc1ccc(CN2CCN(S(=O)(=O)c3ccc(NC(C)=O)cc3)CC2)cc1OC`, the inhibition is -2.1% (inactive).

In the case of `O=C(c1cccc(Br)c1)N1CCN(S(=O)(=O)N2CCOCC2)CC1`, the inhibition is -0.4% (inactive).

Take `O=C(N/N=C/c1ccncc1)c1cccc(NC(=O)c2ccc(Cl)cc2)c1`: the inhibition was -140% (inactive).

In the case of `COCC(=O)Nc1nnc(CCc2ccccc2)s1`, the inhibition is 9.8% (inactive).

For the compound `CCOc1cc2[nH]c(=S)n(C3CC3)c(=O)c2cc1OCC`, the inhibition is 2.9% (inactive).

Turning to `CC(C)(C)CC(C)(C)c1ccc(O)c(CN2CCN(CCC#N)CC2)c1`, the inhibition was 4.7% (inactive).

Regarding `O=C1CNC(=S)N1c1nc(-c2ccccc2)cs1`, the inhibition was 0.9% (inactive).

Take `Cc1cc(O)ccc1N=Cc1c(C(F)(F)F)[nH][nH]c1=O`: the inhibition is 62.2% (active).

Consider `COCCNC(=O)Cn1cc2c(n1)CCC(C)C2` (stereo unspecified), for which the inhibition was 4.1% (inactive).

On to `CCOCCCNC(=O)c1cn(CC(C)C)c(=O)c2cc(OC)c(OC)cc12`, for which the inhibition was 22.8% (inactive).

As for `CC1OC(OCC2OC(Oc3c(-c4ccc(O)cc4)oc4cc(O)cc(O)c4c3=O)C(O)C(O)C2O)C(O)C(O)C1O` (stereo unspecified), the inhibition was 16.6% (inactive).

As to `CC1CCC(NC(=O)Cn2cc3c(n2)CCCC3)CC1` (stereo unspecified), the inhibition was 3.7% (inactive).

On to `Cc1ccccc1C(=O)NC1CCN(Cc2nnnn2Cc2ccc(F)cc2)CC1`, for which the inhibition is 4.6% (inactive).

Turning to `Cc1c(Br)c(=O)oc2c(Br)c(O)ccc12`, the inhibition was -8.7% (inactive).

Regarding `CC1C2CC(C(S(=O)(=O)N3CCOCC3)C2=O)C1(C)C` (stereo unspecified), the inhibition is 8.3% (inactive).

`CN(/N=C/c1ccc([N+](=O)[O-])o1)c1ccccc1`: the inhibition is -3.1% (inactive).

Turning to `Cc1ccc(C(=O)COC(=O)c2c(C)cc(=O)oc2C)cc1[N+](=O)[O-]`, the inhibition is 58.1% (active).

Regarding `Oc1ccccc1N=Cc1sc2ccccc2c1Cl`, the inhibition was 56.6% (active).

Consider `O=C(Nc1ccccc1N1CCOCC1)C1Cc2ccccc2CN1C(=O)c1ccco1` (stereo unspecified), for which the inhibition was -3.5% (inactive).

Consider `O=[N+]([O-])c1ccc(-c2ccc(C=Nc3cccc4ccccc34)o2)cc1`, for which the inhibition is 70% (active).

As to `CCCCN1C(=O)/C(=C/C=C2\SCCN2C)SC1=S`, the inhibition is 53.5% (active).

As to `CCC(=O)Nc1ccc(N2CCN(S(C)(=O)=O)CC2)cc1`, the inhibition was 3.4% (inactive).

As for `Cc1nn(-c2ccc(F)cc2F)c2c1-c1nc(N3CCCC3)ncc1CC2`, the inhibition was 38.1% (inactive).

Regarding `Cc1oc2c(c1C(=O)N1CCC(C)CC1)C(=O)c1ccccc1C2=O`, the inhibition is 54.7% (active).

`COc1cc(/C=C(/NC(=O)c2ccccc2)C(=O)Nc2ccccc2)c([N+](=O)[O-])cc1OC`: the inhibition is 27.2% (inactive).

Take `Cc1cc(NC(=O)C23CC4CC(C2)CC(n2cnc([N+](=O)[O-])n2)(C4)C3)no1`: the inhibition is 11.1% (inactive).

`Cc1cc(C)nc(N/N=C/c2cc3c(cc2[N+](=O)[O-])OCO3)n1`: the inhibition is 1.3% (inactive).

On to `COc1ccc(C(=O)/C=C/c2ccccc2)c(OC)c1`, for which the inhibition was 1.9% (inactive).

For the compound `O=C(O)c1ccccc1C(=O)Nc1ccc(Br)c2cccnc12`, the inhibition was 53.1% (active).

As to `CCOC(=O)C1=C(CSc2nc(C)cc(C)c2C#N)OC(N)=C(C#N)C1c1ccccc1` (stereo unspecified), the inhibition was 47% (inactive).

These data come from PubChem BioAssay AID1220 (Sanford-Burnham Center for Chemical Genomics, 2008).
